# PubChem BioAssay (EPA / NIEHS)
# Results filed as inconclusive are left out. Calls of active or inactive are those of the source. How the source made its calls, unless noted: active means hit-call score of the fitted dose curve at least 0.9, where 1 is the maximum; inactive means score below 0.9.
# How the values were obtained:
# [1] = ATG_DR4_LXR_CIS: Attagene CIS-FACTORIAL HepG2 Assay for human Liver X Receptor (LXR), DR4 submotif (AID 2282929); conditions: HepG2 Attagene DR4 cis-reporter, mRNA transcription; actives raise or lower the signal
# Method in brief: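 Fluorescence intensity of labelled reporter cDNA fragments, separated by capillary electrophoresis, gives the signal. HepG2 cells bearing cis-regulated reporter constructs were treated 24 h; activity fitted bidirectionally relative to DMSO negative control.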
# [2] = ATG_M_19_CIS: Attagene CIS-FACTORIAL HepG2 Assay for M19 Transcription Factor (Internal Marker) (AID 2282939); conditions: HepG2 Attagene CIS-FACTORIAL M19 internal marker reporter; actives raise or lower the signal
# Method in brief: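 HepG2 cells transiently transfected with cis-regulated multiplexed reporter units, dosed 24 h. Reporter mRNA quantified by RT-PCR and capillary electrophoresis; internal background marker fitted bidirectionally versus DMSO.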
# [3] = molecular target: Hepatocyte nuclear factor 3-beta (Homo sapiens) (UniProt Q9Y261); test: ATG_FoxA2_CIS: Attagene CIS-FACTORIAL HepG2 Assay for human Forkhead box A2 (FOXA2) (AID 2282942); conditions: HepG2 cis-reporter transcription factor activity, 24 h; actives raise or lower the signal
# Method in brief: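 Reporter transcript induction is measured by fluorescence after capillary electrophoresis of RT-PCR products from HepG2 cells exposed 24 h. Cis-regulated reporter units report endogenous factor activity; curves fitted both directions against DMSO.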
# [4] = ATG_ISRE_CIS: Attagene CIS-FACTORIAL HepG2 Assay for human Interferon Regulatory Factor 1 (IRF1) binding to an Interferon-Stimulated Response Element (ISRE) (AID 2282948); conditions: HepG2 ISRE cis-reporter (Attagene), mRNA transcription readout; actives raise or lower the signal
# Method in brief: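 HepG2 cells transiently transfected with multiplexed cis-promoter reporter units; after 24 h compound exposure, reporter mRNA quantified by RT-PCR, FAM labelling, HpaI digestion and capillary electrophoresis. Bidirectional fit versus DMSO baseline.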
# [5] = molecular target: Hypoxia-inducible factor 1-alpha (Homo sapiens) (UniProt Q16665); test: ATG_HIF1a_CIS: Attagene CIS-FACTORIAL HepG2 Assay for human Hypoxia Inducible Factor 1 (HIF1A) (AID 2282951); conditions: HepG2 Attagene cis-factorial HIF1a reporter transcription; actives raise or lower the signal
# Method in brief: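 Fluorescence intensity of capillary-separated, 6-FAM-labelled reporter amplicons gives mRNA induction in HepG2 cells carrying transfected cis-promoter reporter units; cells exposed 24 h, responses fitted up or down from DMSO.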
# [6] = molecular target: Hepatocyte nuclear factor 6 (Homo sapiens) (UniProt Q9UBC0); test: ATG_HNF6_CIS: Attagene CIS-FACTORIAL HepG2 Assay for human Hepatocyte Nuclear Factor 6 (HNF6) (AID 2282952); conditions: HepG2 Attagene cis-factorial HNF6 reporter transcription; actives raise or lower the signal
# Method in brief: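 HepG2 cells transiently transfected with cis-element-driven multiplexed reporter units measuring endogenous transcription factor activity. After 24 h exposure, reporter mRNA quantified by RT-PCR, FAM-labelled fragments and capillary electrophoresis; bidirectional fitting versus DMSO.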
# [7] = molecular target: Heat shock factor protein 1 (Homo sapiens) (UniProt Q00613); test: ATG_HSE_CIS: Attagene CIS-FACTORIAL HepG2 Assay for human Heat Shock Transcription Factor 1 (HSE) (AID 2282953); conditions: HepG2 HSE cis-reporter, Attagene RNA transcription; actives raise or lower the signal
# Method in brief: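 HepG2 cells transfected with cis-promoter reporter units sensing endogenous transcription factor activity; reporter mRNA quantified 24 h post-dose by RT-PCR and capillary electrophoresis of 6-FAM-labelled products. Bidirectional fitting against DMSO.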
# [8] = ATG_RORE_CIS: Attagene CIS-FACTORIAL HepG2 Assay for human RAR-related Orphan Receptor Element (RORE) (AID 2282959); conditions: HepG2 Attagene cis-factorial RORE reporter, mRNA; actives raise or lower the signal
# Method in brief: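 Endogenous factor activity at a cis response element is read as reporter transcript levels in HepG2 cells, 24 h post-dose. Transcripts are quantified by RT-PCR with capillary electrophoresis, and data fitted in both directions against DMSO.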
# [9] = ATG_Sox_CIS: Attagene CIS-FACTORIAL HepG2 Assay for human SRY-box transcription factor (SOX) (AID 2282960); conditions: HepG2 Attagene cis-factorial SOX reporter, mRNA; actives raise or lower the signal
# Method in brief: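 Measures mRNA induction of a SOX1-associated reporter in HepG2 after 24 h dosing. Fluorescently labelled RT-PCR fragments are separated by capillary electrophoresis, and gain or loss relative to DMSO control is fitted.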
# [10] = ATG_TGFb_CIS: Attagene CIS-FACTORIAL HepG2 Assay for human Transforming Growth Factor (TGF) (AID 2282967); conditions: HepG2 Attagene CIS TGFb reporter, mRNA transcription; actives raise or lower the signal
# Method in brief: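 HepG2 cells transiently transfected with cis-promoter-driven multiple reporter units measure endogenous TF activity; reporter mRNA quantified at 24 h by RT-PCR, FAM labeling, HpaI digestion and capillary electrophoresis. Bidirectional fit vs DMSO.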
# [11] = ATG_VDRE_CIS: Attagene CIS-FACTORIAL HepG2 Assay for human Vitamin D Receptor Element (VDRE) (AID 2282968); conditions: HepG2 VDRE cis-reporter transcription, actives raise or lower the signal
# Method in brief: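 Reporter mRNA induction, quantified by capillary electrophoresis of fluorescently labelled RT-PCR products, was read 24 h after dosing HepG2 cells carrying transiently transfected cis-regulated reporter units; gain or loss relative to DMSO.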
# [12] = ATG_M_06_TRANS: Attagene TRANS-FACTORIAL HepG2 Assay for M06 Transcription Factor (Internal Marker) (AID 2282983; active means hit-call score of the fitted dose curve at least 0.9, where 1 is the maximum); conditions: HepG2 Attagene TRANS M06 internal marker reporter
# Method in brief: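 HepG2 cells transiently transfected with GAL4-UAS multiple reporter units, dosed 24 h. Reporter RNA reverse-transcribed, PCR-amplified, 6-FAM-labeled, HpaI-digested and quantified by capillary electrophoresis; this internal-marker signal fitted upward relative to DMSO.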
# [13] = ATG_NFI_CIS: Attagene CIS-FACTORIAL HepG2 Assay for human Nuclear Factor I (NFI) (AID 2282989); conditions: HepG2 cis-regulatory reporter, NFI response element transcription; actives raise or lower the signal
# Method in brief: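 Endogenous TF activity in HepG2 cells transiently transfected with cis-element-driven multiplexed reporter units, read 24 h after dosing. Reporter mRNA quantified by RT-PCR, 6-FAM labelling, HpaI digestion and capillary electrophoresis; bidirectional fit versus DMSO.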
# [14] = molecular target: Myc proto-oncogene protein (Homo sapiens) (UniProt P01106); test: ATG_Myc_CIS: Attagene CIS-FACTORIAL HepG2 Assay for human Myelocytomatosis (Myc) Proto-Oncogene Transcription Factor (AID 2282990); conditions: HepG2, Attagene cis-reporter transcription factor activity; actives raise or lower the signal
# Method in brief: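 After 24 h chemical treatment of HepG2 cells carrying multiplexed cis-regulated reporter constructs, reporter transcripts quantified by RT-PCR and capillary electrophoresis of fluorescent fragments. Gain or loss fitted against DMSO baseline.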
# [15] = ATG_NRF2_ARE_CIS: Attagene CIS-FACTORIAL HepG2 Assay for human Nuclear Factor Erythroid 2 Related Factor 2 (NFR2) response to Antioxidant Response Elements (ARE) (AID 2282992); conditions: HepG2 Attagene ARE/NRF2 reporter, transcription factor activity; actives raise or lower the signal;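 on AC50: reporter mRNA level measured by RT-PCR and capillary electrophoresis fluorescence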
# Method in brief: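 HepG2 cells transiently transfected with multiplexed cis-regulated reporter transcription units measure endogenous transcription factor activity. Reporter mRNA at 24 h is quantified by RT-PCR, fluorescent labelling and capillary electrophoresis, with bidirectional fitting relative to DMSO.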
# [16] = molecular target: Cellular tumor antigen p53 (Homo sapiens) (UniProt P04637); test: ATG_p53_CIS: Attagene CIS-FACTORIAL HepG2 Assay for human p53 Transcription Factor (AID 2282994); conditions: HepG2 p53 cis-element reporter, Attagene mRNA; actives raise or lower the signal
# Method in brief: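 HepG2 cells transiently transfected with multiplexed cis-regulated reporter transcription units read endogenous TF activity. After 24 h compound exposure, reporter mRNA was quantified by RT-PCR, fluorescent labelling, HpaI digestion and capillary electrophoresis; bidirectional fits versus DMSO baseline.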
# [17] = molecular target: Nuclear receptor subfamily 1 group I member 2 (Homo sapiens) (UniProt O75469); test: ATG_PXR_TRANS: Attagene TRANS-FACTORIAL HepG2 Assay for human Pregnane X Receptor (PXR) (AID 2283008; active means hit-call score of the fitted dose curve at least 0.9, where 1 is the maximum)
# Method in brief: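 HepG2 cells transiently transfected with multiple reporter units, here a PXR-GAL4 chimera driving a GAL4-UAS reporter; 24 h compound exposure. Reporter mRNA measured by RT-PCR, FAM labelling and capillary electrophoresis; gain of signal fitted against DMSO baseline.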
# [18] = molecular target: Transcription factor E2F1 (Homo sapiens) (UniProt Q01094); test: ATG_E2F_CIS: Attagene CIS-FACTORIAL HepG2 Assay for human E2F Transcription Factor 1 (AID 2282935); conditions: HepG2 Attagene cis-reporter, E2F reporter RNA transcripts; actives raise or lower the signal
# Method in brief: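 Cis-element reporter mRNA induction in transiently transfected HepG2, 24 h exposure. Activity fitted in both directions relative to DMSO negative control.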
# [19] = ATG_TA_CIS: Attagene CIS-FACTORIAL HepG2 Assay for human TA Basal Promoter (AID 2282964); conditions: HepG2 Attagene CIS-factorial TA basal promoter reporter; actives raise or lower the signal
# Method in brief: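 HepG2 cells transiently transfected with multiple reporter units under cis promoter elements, reporting endogenous transcription factor activity; this endpoint tracks the TA basal promoter as background control. Reporter mRNA after 24 h dosing measured by RT-PCR/capillary electrophoresis; bidirectional fits versus DMSO.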
# [20] = ATG_CMV_CIS: Attagene CIS-FACTORIAL HepG2 Assay for human CMV (Internal Marker) (AID 2282928); conditions: HepG2 CMV promoter reporter, transcription factor profiling; actives raise or lower the signal;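 further: endpoint acts as a background internal control marker rather than a target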
# Method in brief: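 HepG2 cells transiently transfected with multiple cis-regulated reporter units; 24 h compound exposure. Reporter mRNA quantified by RT-PCR, 6-FAM primer-extension labeling, HpaI digestion and capillary electrophoresis; bidirectional fitting against DMSO baseline.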
# Sequence of Hepatocyte nuclear factor 3-beta (Homo sapiens) (Q9Y261 whole entry, looked up): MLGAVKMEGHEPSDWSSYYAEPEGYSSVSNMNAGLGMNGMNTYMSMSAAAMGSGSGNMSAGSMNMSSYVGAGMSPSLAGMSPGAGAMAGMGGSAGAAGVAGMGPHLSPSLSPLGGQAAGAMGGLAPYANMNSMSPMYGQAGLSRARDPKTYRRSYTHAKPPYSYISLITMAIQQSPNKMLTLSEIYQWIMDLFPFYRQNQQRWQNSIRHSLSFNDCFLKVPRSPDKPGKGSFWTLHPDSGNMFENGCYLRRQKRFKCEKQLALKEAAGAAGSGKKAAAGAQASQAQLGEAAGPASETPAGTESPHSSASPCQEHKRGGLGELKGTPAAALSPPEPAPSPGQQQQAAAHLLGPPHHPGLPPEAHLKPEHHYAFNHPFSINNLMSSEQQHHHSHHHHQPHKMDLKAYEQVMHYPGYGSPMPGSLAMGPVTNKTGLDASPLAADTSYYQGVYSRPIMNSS
# Sequence of Cellular tumor antigen p53 (Homo sapiens) (P04637 whole entry, looked up): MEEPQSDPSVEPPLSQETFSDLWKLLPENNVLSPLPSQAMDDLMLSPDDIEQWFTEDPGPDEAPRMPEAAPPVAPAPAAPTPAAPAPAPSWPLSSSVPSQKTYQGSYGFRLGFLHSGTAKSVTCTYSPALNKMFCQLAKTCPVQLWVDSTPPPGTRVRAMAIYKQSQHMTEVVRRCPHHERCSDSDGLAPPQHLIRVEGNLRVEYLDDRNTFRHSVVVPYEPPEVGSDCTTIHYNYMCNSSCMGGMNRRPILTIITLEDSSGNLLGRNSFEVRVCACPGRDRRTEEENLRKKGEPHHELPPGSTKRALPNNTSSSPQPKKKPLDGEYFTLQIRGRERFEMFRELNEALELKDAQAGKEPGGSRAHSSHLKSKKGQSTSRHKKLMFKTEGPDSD
# Sequence of Myc proto-oncogene protein (Homo sapiens) (P01106 whole entry, looked up, the tested form may be a part): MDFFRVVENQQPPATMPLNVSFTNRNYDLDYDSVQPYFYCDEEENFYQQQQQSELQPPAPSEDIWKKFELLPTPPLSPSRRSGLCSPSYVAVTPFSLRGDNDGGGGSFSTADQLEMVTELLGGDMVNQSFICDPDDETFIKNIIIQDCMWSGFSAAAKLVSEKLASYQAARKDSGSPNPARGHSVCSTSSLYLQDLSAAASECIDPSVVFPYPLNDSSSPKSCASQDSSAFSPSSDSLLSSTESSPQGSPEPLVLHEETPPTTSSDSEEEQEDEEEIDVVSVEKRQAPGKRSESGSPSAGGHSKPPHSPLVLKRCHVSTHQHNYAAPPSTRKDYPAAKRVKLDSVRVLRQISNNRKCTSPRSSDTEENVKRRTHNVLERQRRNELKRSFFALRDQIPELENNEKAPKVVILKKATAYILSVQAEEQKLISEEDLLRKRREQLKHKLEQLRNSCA
# Sequence of Heat shock factor protein 1 (Homo sapiens) (Q00613 whole entry, looked up): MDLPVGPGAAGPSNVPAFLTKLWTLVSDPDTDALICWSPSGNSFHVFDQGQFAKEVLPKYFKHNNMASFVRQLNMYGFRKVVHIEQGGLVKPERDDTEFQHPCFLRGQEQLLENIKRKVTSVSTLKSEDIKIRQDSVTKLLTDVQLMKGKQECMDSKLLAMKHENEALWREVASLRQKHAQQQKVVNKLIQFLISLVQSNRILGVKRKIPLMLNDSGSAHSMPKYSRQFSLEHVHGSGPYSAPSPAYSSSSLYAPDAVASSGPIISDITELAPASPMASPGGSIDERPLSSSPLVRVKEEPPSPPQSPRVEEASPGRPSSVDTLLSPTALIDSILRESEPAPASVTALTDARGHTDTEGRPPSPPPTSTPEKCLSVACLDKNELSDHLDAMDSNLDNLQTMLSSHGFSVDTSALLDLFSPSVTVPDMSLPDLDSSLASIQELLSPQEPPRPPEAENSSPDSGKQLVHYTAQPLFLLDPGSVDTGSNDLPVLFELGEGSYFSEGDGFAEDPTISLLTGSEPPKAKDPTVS
# Sequence of Hypoxia-inducible factor 1-alpha (Homo sapiens) (Q16665 whole entry, looked up): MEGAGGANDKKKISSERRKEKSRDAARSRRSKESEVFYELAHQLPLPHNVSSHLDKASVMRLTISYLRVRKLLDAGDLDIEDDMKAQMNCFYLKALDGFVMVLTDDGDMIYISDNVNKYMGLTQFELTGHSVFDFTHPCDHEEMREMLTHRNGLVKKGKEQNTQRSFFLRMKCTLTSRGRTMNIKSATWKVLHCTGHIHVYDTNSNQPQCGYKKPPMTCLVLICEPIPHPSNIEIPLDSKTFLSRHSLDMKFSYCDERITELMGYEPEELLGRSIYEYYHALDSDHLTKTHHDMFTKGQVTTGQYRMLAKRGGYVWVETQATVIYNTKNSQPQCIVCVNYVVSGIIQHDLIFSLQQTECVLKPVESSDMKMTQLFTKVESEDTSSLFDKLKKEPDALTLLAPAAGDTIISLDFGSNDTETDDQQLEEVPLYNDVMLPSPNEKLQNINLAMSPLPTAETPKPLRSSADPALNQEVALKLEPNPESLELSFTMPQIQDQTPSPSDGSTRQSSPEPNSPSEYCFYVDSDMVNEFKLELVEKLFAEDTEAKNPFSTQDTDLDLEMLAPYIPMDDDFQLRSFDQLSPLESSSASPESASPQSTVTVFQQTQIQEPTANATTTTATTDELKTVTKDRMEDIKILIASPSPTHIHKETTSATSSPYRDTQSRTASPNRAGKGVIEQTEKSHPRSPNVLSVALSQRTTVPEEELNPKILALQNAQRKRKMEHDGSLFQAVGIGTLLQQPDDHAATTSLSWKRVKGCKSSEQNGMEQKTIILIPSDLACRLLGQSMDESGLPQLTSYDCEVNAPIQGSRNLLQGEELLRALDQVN
# Sequence of Transcription factor E2F1 (Homo sapiens) (Q01094 whole entry, looked up): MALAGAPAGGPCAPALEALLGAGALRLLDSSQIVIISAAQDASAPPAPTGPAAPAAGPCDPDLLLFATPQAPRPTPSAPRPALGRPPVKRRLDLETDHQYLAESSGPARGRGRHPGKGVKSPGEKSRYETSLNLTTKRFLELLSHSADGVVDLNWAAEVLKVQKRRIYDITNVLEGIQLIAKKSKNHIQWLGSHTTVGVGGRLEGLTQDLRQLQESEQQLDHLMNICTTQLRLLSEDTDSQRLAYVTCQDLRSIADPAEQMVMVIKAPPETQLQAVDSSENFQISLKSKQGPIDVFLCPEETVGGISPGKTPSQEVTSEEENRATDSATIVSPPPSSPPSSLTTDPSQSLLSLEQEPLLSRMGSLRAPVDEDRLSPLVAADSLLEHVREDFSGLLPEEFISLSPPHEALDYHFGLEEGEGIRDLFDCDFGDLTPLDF
# Sequence of Hepatocyte nuclear factor 6 (Homo sapiens) (Q9UBC0 whole entry, looked up, the tested form may be a part): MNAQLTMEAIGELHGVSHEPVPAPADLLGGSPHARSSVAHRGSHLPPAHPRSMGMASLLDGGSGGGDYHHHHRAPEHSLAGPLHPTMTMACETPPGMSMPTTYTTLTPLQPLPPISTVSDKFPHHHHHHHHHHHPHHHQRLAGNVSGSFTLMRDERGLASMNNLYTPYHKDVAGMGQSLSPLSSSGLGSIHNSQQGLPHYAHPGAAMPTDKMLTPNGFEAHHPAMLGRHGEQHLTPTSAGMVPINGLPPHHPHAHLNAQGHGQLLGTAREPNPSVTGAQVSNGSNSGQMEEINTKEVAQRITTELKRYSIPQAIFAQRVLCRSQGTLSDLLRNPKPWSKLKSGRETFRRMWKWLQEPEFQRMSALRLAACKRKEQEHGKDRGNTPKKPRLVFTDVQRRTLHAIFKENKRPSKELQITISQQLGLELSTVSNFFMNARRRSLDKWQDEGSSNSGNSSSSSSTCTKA
# Sequence of Nuclear receptor subfamily 1 group I member 2 (Homo sapiens) (O75469 whole entry, looked up, the tested form may be a part): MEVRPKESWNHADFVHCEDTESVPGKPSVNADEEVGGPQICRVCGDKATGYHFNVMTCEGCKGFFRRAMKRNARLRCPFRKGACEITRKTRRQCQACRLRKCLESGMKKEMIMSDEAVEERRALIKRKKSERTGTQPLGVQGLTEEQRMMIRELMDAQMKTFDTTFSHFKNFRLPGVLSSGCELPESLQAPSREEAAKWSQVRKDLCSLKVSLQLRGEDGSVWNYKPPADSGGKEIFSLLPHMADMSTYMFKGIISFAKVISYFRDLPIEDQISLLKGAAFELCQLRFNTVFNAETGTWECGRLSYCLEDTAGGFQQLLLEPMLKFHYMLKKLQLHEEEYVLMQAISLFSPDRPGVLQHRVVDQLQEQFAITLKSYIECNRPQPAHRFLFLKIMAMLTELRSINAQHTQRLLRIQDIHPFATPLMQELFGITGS
smiles,measurement,setting,value
CC(C)=CCOC(=O)c1ccccc1,outcome,[1],inactive
same,outcome,[2],inactive
same,outcome,[3],inactive
same,outcome,[4],inactive
same,outcome,[5],inactive
same,outcome,[6],inactive
same,outcome,[7],inactive
same,outcome,[8],inactive
same,outcome,[9],inactive
same,outcome,[10],inactive
same,outcome,[11],inactive
same,outcome,[12],inactive
same,outcome,[13],inactive
same,outcome,[14],inactive
same,outcome,[15],inactive
same,outcome,[16],inactive
same,outcome,[17],inactive
O=C(O)c1ccccc1C(=O)O,outcome,[1],inactive
same,outcome,[18],inactive
same,outcome,[2],inactive
same,outcome,[3],inactive
same,outcome,[4],inactive
same,outcome,[5],inactive
same,outcome,[6],inactive
same,outcome,[7],inactive
same,outcome,[8],inactive
same,outcome,[19],inactive
same,outcome,[10],inactive
same,outcome,[12],inactive
same,outcome,[13],inactive
same,outcome,[14],inactive
same,outcome,[15],inactive
same,outcome,[16],inactive
O=C(O)c1nc(Cl)c(Cl)c(Cl)c1Cl,outcome,[1],inactive
same,outcome,[18],inactive
same,outcome,[2],inactive
same,outcome,[3],inactive
same,outcome,[4],inactive
same,outcome,[5],inactive
same,outcome,[6],inactive
same,outcome,[7],inactive
same,outcome,[8],inactive
same,outcome,[9],inactive
same,outcome,[19],inactive
same,outcome,[10],inactive
same,outcome,[11],inactive
same,outcome,[12],inactive
same,outcome,[13],inactive
same,outcome,[14],inactive
same,AC50,[15],15.3 µM (active)
same,outcome,[17],inactive
CCC(C)NC(N)=O (stereo unspecified),outcome,[20],inactive
same,outcome,[1],inactive
same,outcome,[2],inactive
same,outcome,[3],inactive
same,outcome,[4],inactive
same,outcome,[5],inactive
same,outcome,[6],inactive
same,outcome,[7],inactive
same,outcome,[8],inactive
same,outcome,[9],inactive
same,outcome,[19],inactive
same,outcome,[10],inactive
same,outcome,[11],inactive
same,outcome,[12],inactive
same,outcome,[13],inactive
same,outcome,[14],inactive
same,outcome,[15],inactive
same,outcome,[16],inactive
CC(O)(P(=O)(O)O)P(=O)(O)O,outcome,[20],inactive
same,outcome,[1],inactive
same,outcome,[18],inactive
same,outcome,[3],inactive
same,outcome,[4],inactive
same,outcome,[6],inactive
same,outcome,[7],inactive
same,outcome,[10],inactive
same,outcome,[12],inactive
same,outcome,[13],inactive
same,outcome,[14],inactive
same,outcome,[15],inactive
CC=CC(=O)O,outcome,[1],inactive
same,outcome,[18],inactive
same,outcome,[2],inactive
same,outcome,[3],inactive
same,outcome,[4],inactive
same,AC50,[5],56 µM (active)
same,outcome,[6],inactive
same,outcome,[7],inactive
same,outcome,[8],inactive
same,outcome,[9],inactive
same,outcome,[19],inactive
same,outcome,[10],inactive
same,outcome,[11],inactive
same,outcome,[12],inactive
same,outcome,[13],inactive
same,outcome,[14],inactive
same,outcome,[15],inactive
same,outcome,[17],inactive
O=C(O)/C=C\C(=O)O,outcome,[20],inactive
same,outcome,[1],inactive
same,outcome,[2],inactive
same,outcome,[3],inactive
same,outcome,[5],inactive
same,outcome,[6],inactive
same,outcome,[7],inactive
same,outcome,[8],inactive
same,outcome,[9],inactive
same,outcome,[19],inactive
same,outcome,[10],inactive
same,outcome,[11],inactive
same,outcome,[12],inactive
same,outcome,[13],inactive
same,outcome,[14],inactive
same,outcome,[15],inactive
same,outcome,[16],inactive
C[C@H]1C[C@H]2[C@@H]3CCC4=CC(=O)C=C[C@]4(C)[C@@]3(F)[C@@H](O)C[C@]2(C)[C@@]1(O)C(=O)CO,outcome,[20],inactive
same,AC50,[1],166 µM (active)
same,outcome,[3],inactive
same,outcome,[4],inactive
same,outcome,[6],inactive
same,outcome,[7],inactive
same,outcome,[8],inactive
same,outcome,[9],inactive
same,outcome,[10],inactive
same,outcome,[12],inactive
same,outcome,[13],inactive
same,outcome,[14],inactive
same,AC50,[15],100 µM (active)
same,AC50,[16],39.4 µM (active)
same,AC50,[17],0.685 µM (active)
